# Hits are enriched below; roughly 2.3% of the tested compounds scored in any of these assays.
# mHtt clearance: mutant huntingtin protein clearance; inhibition, % at 1.5 µM; HeLa Exon1htt(103Q)mCFP, aggregate imaging; zero = plate's median compound well; AID 853; actives 0.42% (n = 47,000);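 active = inhibition of aggregate fluorescence above about 70%, also judged a hit by eye on the cell image, limit read from the data, passing the limit was not always enough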;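 note: cells exposed to compound for three days before fixation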
# 5HT1a antag: antagonists of human 5-HT1a serotonin receptor. P08908. CHO 5-HT1a Ga15 NFAT-bla reporter, antagonist mode. inhibition, % at 10 µM. actives 0.68% (n = 62,000). AID 612;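 active = inhibition above the mean of all tested compounds plus 3 SD, cut at about 43% in these data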;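 note: receptor stimulated by 5-CT agonist at 100 nM near EC80; beta-lactamase reporter measured by ratiometric fluorescence of a cleavable substrate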
# Target sequence (P08908 whole entry, looked up): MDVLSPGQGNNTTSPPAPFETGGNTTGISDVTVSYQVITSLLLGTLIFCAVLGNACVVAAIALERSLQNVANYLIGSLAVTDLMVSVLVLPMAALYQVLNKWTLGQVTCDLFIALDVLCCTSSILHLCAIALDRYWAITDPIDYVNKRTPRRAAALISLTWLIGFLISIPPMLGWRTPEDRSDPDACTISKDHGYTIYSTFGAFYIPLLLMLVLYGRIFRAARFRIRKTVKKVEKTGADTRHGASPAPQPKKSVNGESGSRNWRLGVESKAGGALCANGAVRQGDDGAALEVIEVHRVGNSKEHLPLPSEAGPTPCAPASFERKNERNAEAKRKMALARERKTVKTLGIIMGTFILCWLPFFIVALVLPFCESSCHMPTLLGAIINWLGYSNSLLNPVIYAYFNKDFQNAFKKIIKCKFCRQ
# 5HT1E ag: 5-HT1E (human) receptor agonism; activation, % at 6 µM; CHO 5-HT1E Ga15 NFAT-bla reporter, FRET; 0% DMSO wells, 100% control agonist wells; actives 0.69% (n = 65,000);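 active = activation above a set limit, the screen-wide mean activation plus 3 SD, cut at about 8.5% in these data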
# 5HT1E antag: antagonists of human 5-HT1E serotonin receptor | P28566 | CHO 5-HT1E Ga15 NFAT-bla reporter, FRET, antagonist | inhibition, % at 6 µM | actives 0.99% (n = 65,000) | AID 571;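 active = inhibition above a set limit, the mean inhibition across every tested compound plus 3 SD, cut at about 29% in these data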;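 note: signal is the 460 over 535 nm emission ratio of beta-lactamase substrate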
# 5HT1a ag: activates the human 5-HT1a serotonin receptor | CHO 5-HT1a Ga15 NFAT-bla reporter, FRET ratio; 0% basal, 100% maximal reference agonist | activation, % at 10 µM | actives 0.56% (n = 65,000);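 active = activation above the screen-wide mean activation plus 3 SD, cut at about 19% in these data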
# A number is an active result; . = inactive; / = not tested or not shown.
SMILES,mHtt clearance,5HT1a antag,5HT1E ag,5HT1E antag,5HT1a ag
CCN(CC)CCCNC(=O)CC1Oc2ccc(C)cc2NC1=O (stereo unspecified),.,.,.,.,.
CC1(C)CC(=O)C2=C(C1)N(c1cccc(O)c1)C1=C(C2)C(=O)CC(C)(C)C1,/,.,.,30,.
CC1(C)Oc2ccc(C(=O)NC3CCCC3)cc2N(CC(=O)NC2CCCCC2)C1=O,.,.,.,.,.
CCCCOC(=O)C1Cc2ccccc2C(=O)O1 (stereo unspecified),/,.,.,.,.
Cc1ccc(C2CC2C(=O)NNC(=S)Nc2ccc(Cl)cc2)cc1 (stereo unspecified),.,/,/,/,/
CCSc1n[nH]c(=O)[nH]c1=O,/,.,.,.,.
O=C(CSc1nc2ccsc2c(=O)n1NC(=O)c1ccccc1)NCc1ccco1,70,.,.,.,.
CC1=C(C(=O)OCc2ccccc2)C(c2ccc(N3CCOCC3)cc2)NC(=O)N1 (stereo unspecified),.,.,.,.,.
COc1cccc(-c2nn(C)c3sc(C(=O)NCc4ccccn4)cc23)c1,/,.,.,42,.
Nc1nc(-c2ccccc2)cc(-c2ccccc2O)n1,.,57.2,.,.,.
CC1CC(c2ccccc2)n2nc(NC(=O)c3ccco3)nc2N1 (stereo unspecified),/,.,.,.,.
Cn1cc(C(=O)c2ccc(Cl)cc2)cc1-c1nc2ccccc2n1C,.,.,.,.,.
Nc1nc2ccc(Oc3ccccc3)cc2s1,/,.,.,.,.
Cc1cc(=O)oc2cc(OCC(O)CN3CCN(c4ccccc4)CC3)ccc12 (stereo unspecified),/,46,.,.,.
O=C(NCCS(=O)CCNC(=O)C(F)(F)F)C(F)(F)F,.,.,.,.,.
CCOC(=O)C(NS(=O)(=O)c1ccc(Br)cc1)C(C)C (stereo unspecified),.,.,.,.,.
CSc1nc2ccc(Nc3nc(N4CCOCC4)nc(N4CCOCC4)n3)cc2s1,.,.,.,32.8,.
CN(C)C(=O)CSc1cccc2cccnc12,.,.,.,39,.
CN(C)c1ccc(P(=O)(OCc2ccccc2)C(O)c2ccncc2)cc1 (stereo unspecified),74,.,.,.,.
Cc1ccc(S(=O)(=O)Nc2cccc3ncccc23)s1,.,64,.,81,.
c1cncc(-c2nc(N3CCCCCC3)c3ccccc3n2)c1,.,.,.,.,.
O=c1cc(-c2ccccc2)c2ccc(O)c(CN3CCCCC3)c2o1,.,.,.,.,.
O=C(O)C1CCCCC1C(=O)NCCc1ccncc1 (stereo unspecified),.,.,.,.,.
COc1cccc(C(C(=O)NCc2ccco2)N(Cc2ccco2)C(=O)Cn2nnc3ccccc32)c1 (stereo unspecified),80,/,/,/,/
Cc1cc(NC(=O)CSc2nc3ccccc3c(=O)n2C2CCCC2)no1,/,58,.,65,.
SMILES,mHtt clearance,5HT1a antag,5HT1E ag,5HT1E antag,5HT1a ag
COc1ccccc1N1CCN(CC(O)c2ccc3cc[nH]c3c2)CC1 (stereo unspecified),.,87,.,.,.
CCOC(=O)CC1=C(C(=O)OCC)C(c2ccc(C)o2)C(C#N)=C(N)O1 (stereo unspecified),/,53,.,35,.
COc1cccc(N2CC(O)=C(c3nc4ccccc4c(=O)[nH]3)C2=N)c1,.,.,.,34,.
Fc1ccc(COc2ccc(/C=N/n3cnnc3)cc2)cc1,.,.,.,.,.
O=C1c2[nH]nc(-c3ccccc3O)c2C(c2ccccc2)N1Cc1ccco1 (stereo unspecified),.,44,.,.,.
C=CCC(=O)OCC(=O)Nc1ccc(Cl)cn1,.,/,/,/,/
COc1ccc(Cl)cc1N1CCN(CCNC(=O)Nc2ccccc2C)CC1,.,.,.,.,.
COCCOC(=O)C1=C(C)Nc2nc(C)nn2C1c1ccc(F)cc1 (stereo unspecified),.,.,.,.,31
COC(=O)c1ccccc1NC(=O)CSc1nc(-c2ccco2)cc(C(F)(F)F)n1,/,.,.,50,.
COc1ccccc1-n1nnnc1SCc1cc2c(cc1Br)OCO2,.,.,.,29,.
CN(C)c1ccc(NC(=O)CSc2nc3ccccc3c(=O)n2C2CCCCC2)cc1,.,.,.,.,.
Cc1oc(-c2ccc(Cl)cc2)nc1CN1CCC(C(=O)N2CCN(Cc3ccccc3)CC2)CC1,/,.,.,.,.
COc1ccc(CNC(=O)C(C)OC(=O)c2cccn2C)cc1 (stereo unspecified),/,.,.,.,.
OC(COc1ccc2c(c1)CCC2)CN1CCN(c2ccccc2F)CC1 (stereo unspecified),.,44,.,.,.
O=C(NCc1ccc(N2CCCC2=O)cc1)Nc1cccc(Cl)c1,.,.,.,.,.
COc1cc(NC(=O)c2nccnc2C(=O)O)cc(OC)c1,.,.,.,.,.
CCCn1c(NC(=O)c2ccc(C)cc2)nc2ccccc21,.,.,.,.,.
COC(=O)c1ccc(C(=O)OC)c(NC(=O)c2ocnc2C)c1,/,.,.,.,.
Cc1ccc(-n2c(-c3c(-c4ccccc4)noc3C)n[nH]c2=S)cc1,.,/,/,/,/
Nc1nc(-c2ccccc2)nc(-c2ccccc2O)n1,.,51.4,.,.,.
Cc1nc(-c2cccc(S(=O)(=O)N3CCCC(C)C3)c2)cs1 (stereo unspecified),.,/,/,/,/
CCOC(=O)C1=C(O)/C(=C\c2ccc(CNC(=O)C(=O)Nc3ccc(C)c(C)c3)o2)N=C1C,.,/,/,/,/
CCc1nc(SCCO)c2oc3ccccc3c2n1,.,.,.,33,.
COc1ccc2c(-c3ccccc3)cc3nnnn3c2c1,.,.,.,30,.
COC(=O)c1ccccc1NC(=O)c1cc(-c2ccc(OC)c(OC)c2)on1,71,.,.,.,.
SMILES,mHtt clearance,5HT1a antag,5HT1E ag,5HT1E antag,5HT1a ag
Cc1cc(O)ccc1C1(c2ccc(O)cc2C)OC(=O)c2ccccc21,70,/,/,/,/
COc1ccc(-n2cnc3c(cnn3CCC#N)c2=N)cc1,.,.,.,.,.
Cc1ccc(S(=O)(=O)N2CCCSCC2)cc1,.,.,.,.,49
O=C(c1ccco1)N1CCN(C(c2cccs2)c2nnnn2C2CCCCC2)CC1 (stereo unspecified),.,.,.,.,.
CC(=O)N1CCc2cc(S(=O)(=O)CCC(=O)N3CCN(C(=O)c4ccco4)CC3)ccc21,.,.,.,31.2,.
COc1cc(C(=O)Nc2nc3ccccc3[nH]2)cc(OC)c1OC,.,.,.,.,.
O=c1c2sc3nc(N4CCOCC4)c4c(c3c2ncn1Cc1ccco1)CCCC4,/,/,.,.,.
COc1ccc2c(C)cc(N3CCOCC3)nc2c1,73.3,/,/,/,/
Cc1cnn(C(=S)NCC2CCCO2)c1 (stereo unspecified),/,.,.,.,.
COC(=O)c1ccc(Oc2nc(C)cc(Oc3ccccc3)n2)cc1,.,.,.,.,.
O=C(Nc1ccon1)c1csc2c1CCCC2,/,.,8.9,.,.
Cc1ccc(-c2nnn(CC(=O)N(c3cccc(F)c3)C(C(=O)NC3CCCC3)c3ccco3)n2)o1 (stereo unspecified),/,.,.,32,.

# Source: PubChem
